Results taken from PubChem BioAssay (Tox21).
Values joined by “and” are separate entries in the source; they are usually repeats but may differ in a detail not shown here. Equal entries are not always repeated. Results filed as inconclusive are left out. Active and inactive are the calls of the source. Unless noted, calls follow the shape of the dose curve; as a rule, active = well fitted curve in the direction sought with a large enough effect in the repeat runs; inconclusive = weak or mixed curves; inactive = no such curve, though single readings can be large; an effect the other way counts as inactive or inconclusive.

Assays:
[1] = qHTS assay to identify small molecule antagonists of the androgen receptor (AR) signaling pathway using the MDA cell line in the presence of 0.5 nM R1881 - cell viability counter screen (AID 1259242); also: nearly all actives have a fitted effect of over 45% in size; also: potency is read from the fitted curve at half-maximal effect
Procedure, shortened: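 Viability of MDA-kb2 cells was multiplexed with the luciferase AR readout; after 16 hr with compounds and R1881 at 0.5 nM final, CellTiter-Fluor fluorescence was recorded.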

[2] = molecular target: Androgen receptor (Homo sapiens) (UniProt P10275); assay: qHTS assay to identify small molecule antagonists of the androgen receptor (AR) signaling pathway using the MDA cell line in the presence of 0.5 nM R1881 (AID 1259243); also: nearly all actives have a fitted effect of over 50% in size; also: potency is read from the fitted curve at half-maximal effect
Procedure, shortened: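 Reporter cells cultured without CO2 receive test chemicals, then 0.5 nM R1881 final; after 16 hr at 37C, ONE-Glo is added and light output recorded.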

[3] = qHTS assay to identify small molecule HDAC inhibitors (AID 1259364);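 also: wild-type HCT-116 cells with endogenous class I/II HDAC activity; top concentration of the series differs between compounds; nearly all actives have a fitted effect of over 45% in size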
Procedure, shortened: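 Read-out: luminescence of HDAC-Glo I/II reagent, 30 min RT, reflecting class I/II deacetylase activity in whole HCT-116 cells pre-exposed 2 h to DMSO-dissolved compounds.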

[4] = qHTS assay to identify small molecule HDAC inhibitors - cell viability counter screen (AID 1259365); also: series mostly up to about 92 µM; nearly all actives have a fitted effect of over 50% in size
Procedure, shortened: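 CellTiter-Glo luminescence (30 min, room temperature) reported viability after a 2 h compound exposure at 37 C. Cells: wild-type HCT-116, 1,500 per well, seeded the night before.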

[5] = qHTS assay to identify small molecule agonists of the sonic hedgehog signaling (Shh) pathway - cell viability counter screen (AID 1259366); also: nearly all actives have a fitted effect of over 50% in size; also: potency is read from the fitted curve at half-maximal effect
Procedure, shortened: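 Cytotoxicity counter screen: CellTiter-Fluor reagent added after 23 h compound exposure, then 1 h at 37C and fluorescence read. Cells were 3T3 Gli1-Luc, seeded 2,000 per well and dosed 4 h post-plating.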

[6] = qHTS assay to identify small molecule antagonists of the sonic hedgehog signaling (Shh) pathway - cell viability counter screen (AID 1259367); also: nearly all actives have a fitted effect of over 55% in size; also: potency is read from the fitted curve at half-maximal effect
Procedure, shortened: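 After a 4 hr settling period, 3T3 Gli1-Luc cells were treated with DMSO-dissolved chemicals and conditioned medium, kept 24 hr at 37C in 5% CO2, and assayed for viability by CellTiter-Fluor fluorescence following 1 hr reagent incubation.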

[7] = qHTS assay to identify small molecule agonists of the sonic hedgehog signaling (Shh) pathway (AID 1259368; calls by dose curve;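 also: NIH/3T3-derived 3T3Gli1-Luc cells carrying a stable Gli1-driven firefly luciferase reporter; series mostly up to about 92 µM; nearly all actives have a fitted effect of over 15% in size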)
Procedure, shortened: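 A Gli1 transcriptional response element controlled firefly luciferase in 3T3Gli1-Luc cells. Compounds and a positive control were added 4 hr after plating, and cells were incubated a further 24 hr at 37 C before luminescence detection.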

[8] = qHTS assay to identify small molecule antagonists of the sonic hedgehog signaling (Shh) pathway (AID 1259369; calls by dose curve; also: nearly all actives have a fitted effect of over 45% in size; also: potency is read from the fitted curve at half-maximal effect)
Procedure, shortened: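 For antagonist detection, the reporter line received test compounds together with conditioned medium, incubated 24hr at 37 C, 5% CO2, then luminescence was recorded following 30min room-temperature luciferase reagent incubation.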

[9] = qHTS assay to identify small molecule phospholipidosis (PLD) inducers (AID 1259344; active = well fitted curve in the direction sought with a large enough effect; an effect the other way counts as inactive or inconclusive)
Procedure, shortened: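 HepG2 cells grown on collagen I take up LipidTOX Red while exposed to compound for 24 h; after fixation they are imaged at 20x and pit metrics are extracted.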

[10] = molecular target: Estrogen receptor (Homo sapiens) (UniProt P03372); assay: qHTS assay to identify small molecule antagonists of the estrogen receptor alpha (ER-alpha) signaling pathway using the BG1 cell line in the presence of 0.1 nM 17-beta-estradiol (AID 1259244); also: nearly all actives have a fitted effect of over 50% in size; also: potency is read from the fitted curve at half-maximal effect
Procedure, shortened: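 Estradiol at 0.1 nM (final) stimulates the endogenous ER-alpha of VM7Luc4E2 cells carrying an ERE-driven luciferase; compounds are co-incubated 22 h at 37C and luciferase output quantified by luminescence.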
% is scaled to controls: 0 for no effect and ±100 for the full control effect.

Androgen receptor (Homo sapiens), sequence (P10275 whole entry, looked up): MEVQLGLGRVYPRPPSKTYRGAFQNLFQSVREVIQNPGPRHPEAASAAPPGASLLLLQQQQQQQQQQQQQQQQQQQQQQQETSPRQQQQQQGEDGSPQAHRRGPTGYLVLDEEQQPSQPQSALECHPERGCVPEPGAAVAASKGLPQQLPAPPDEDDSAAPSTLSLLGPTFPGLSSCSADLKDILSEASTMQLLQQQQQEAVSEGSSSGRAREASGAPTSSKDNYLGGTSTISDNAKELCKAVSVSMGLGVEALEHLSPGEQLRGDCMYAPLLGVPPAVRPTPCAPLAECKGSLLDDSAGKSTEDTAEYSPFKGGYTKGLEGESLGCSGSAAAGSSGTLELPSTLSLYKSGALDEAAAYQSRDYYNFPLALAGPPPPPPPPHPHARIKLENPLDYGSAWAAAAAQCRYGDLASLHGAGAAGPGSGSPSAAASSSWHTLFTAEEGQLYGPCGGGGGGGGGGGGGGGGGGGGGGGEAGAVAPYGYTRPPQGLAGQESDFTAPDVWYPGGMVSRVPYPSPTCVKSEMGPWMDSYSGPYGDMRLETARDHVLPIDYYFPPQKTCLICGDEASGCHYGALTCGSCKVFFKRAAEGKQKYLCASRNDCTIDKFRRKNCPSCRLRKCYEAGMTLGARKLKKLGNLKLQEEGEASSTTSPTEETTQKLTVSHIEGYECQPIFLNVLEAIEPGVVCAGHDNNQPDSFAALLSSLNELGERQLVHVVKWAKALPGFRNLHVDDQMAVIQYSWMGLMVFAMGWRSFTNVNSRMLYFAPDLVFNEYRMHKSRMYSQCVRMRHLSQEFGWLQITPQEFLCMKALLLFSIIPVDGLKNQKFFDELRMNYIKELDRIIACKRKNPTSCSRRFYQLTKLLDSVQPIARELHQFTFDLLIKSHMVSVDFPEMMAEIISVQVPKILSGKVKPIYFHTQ
Estrogen receptor (Homo sapiens), sequence (P03372 whole entry, looked up): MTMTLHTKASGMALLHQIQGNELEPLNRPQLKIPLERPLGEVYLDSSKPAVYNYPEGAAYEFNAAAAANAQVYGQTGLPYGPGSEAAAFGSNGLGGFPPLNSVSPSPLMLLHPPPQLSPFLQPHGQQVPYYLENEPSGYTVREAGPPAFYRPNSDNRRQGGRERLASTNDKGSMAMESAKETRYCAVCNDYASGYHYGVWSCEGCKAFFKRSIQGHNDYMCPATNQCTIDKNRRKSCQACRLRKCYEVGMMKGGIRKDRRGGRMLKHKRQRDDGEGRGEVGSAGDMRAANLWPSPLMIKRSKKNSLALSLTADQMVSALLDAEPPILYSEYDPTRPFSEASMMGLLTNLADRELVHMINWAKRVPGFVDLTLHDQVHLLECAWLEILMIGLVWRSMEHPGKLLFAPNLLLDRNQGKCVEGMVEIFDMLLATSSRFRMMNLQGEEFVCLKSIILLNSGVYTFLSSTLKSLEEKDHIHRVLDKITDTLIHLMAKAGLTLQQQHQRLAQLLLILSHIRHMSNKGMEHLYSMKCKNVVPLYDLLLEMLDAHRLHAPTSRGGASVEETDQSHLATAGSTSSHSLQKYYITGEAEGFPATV

Clc1cc(Cl)c(-c2c(Cl)c(Cl)cc(Cl)c2Cl)cc1Cl
inactive: Potency [1] | Potency [2] | Potency [3] | Potency [4] | Potency [5] | Potency [6] | Potency [7] | Potency [8]

N[C@@H](CSSC[C@H](N)C(=O)O)C(=O)O
active: Potency [8] 335 nM
inactive: viability change, negative = cytotoxic [1] -1.71% [at 0.349 µM] | activity, negative = inhibition [2] 4.74% [at 0.349 µM] | Potency [9] | activity change, negative = cytotoxicity [4] 2.74% [at 0.349 µM] | viability change, negative = cytotoxic [5] 13.4% [at 0.349 µM] | activity change [7] -0.169% [at 0.349 µM, stronger effect = higher value]

CCCC(O)C(O)CO (centres undefined)
inactive: Potency [1] | Potency [2] | Potency [3] | Potency [4] | Potency [5] | Potency [6] | Potency [7] | Potency [8]

CC1=C(/C=C/C(C)=C/C=C/C(C)=C/C(=O)Nc2ccc(O)cc2)C(C)(C)CCC1
active: Potency [1] 23.7 µM | Potency [10] 28 µM and 13.3 µM | Potency [5] 31.4 µM and 21.1 µM | Potency [6] 28 µM and 21.1 µM | Potency [8] 14 µM and 11.9 µM
inactive: Potency [9] | Potency [3] | Potency [4] | Potency [7]

CCN(CC)CCSC(=O)C(c1ccccc1)c1ccccc1
inactive: Potency [1] | Potency [10] | Potency [9] | Potency [3] | Potency [4] | Potency [5] | Potency [6] | Potency [7]
active: Potency [8] 23700 nM

CC(C)CCOCCC(C)C
inactive: Potency [1] | Potency [2] | Potency [10] | Potency [4] | Potency [5] | Potency [6] | Potency [7] | Potency [8]

CCCN(CCc1cccs1)[C@H]1CCc2c(O)cccc2C1
inactive: Potency [1] | Potency [9] | Potency [3] | Potency [4] | Potency [5] | Potency [6] | Potency [7]
active: Potency [2] 26.6 µM

NC1(c2ccc(-c3nc4ccn5c(=O)[nH]nc5c4cc3-c3ccccc3)cc2)CCC1
active: Potency [1] 33.5 µM | Potency [5] 13.3 µM | Potency [8] 94.4 nM
inactive: Potency [10] | Potency [9] | Potency [3] | Potency [4] | Potency [7]

CCCCNc1c(C(=O)OCC)c(C)nc2c1cnn2CC
active: Potency [8] 42.2 nM
inactive: Potency [1] | Potency [10] | Potency [9] | Potency [3] | Potency [4] | Potency [5] | Potency [6] | Potency [7]

c1ccc(Sc2ccccc2)cc1
active: Potency [8] 27300 nM
inactive: Potency [1] | Potency [2] | Potency [10] | Potency [4] | Potency [5] | Potency [7]

Cc1cnccn1
inactive: Potency [1] | Potency [10] | Potency [3] | Potency [4] | Potency [5] | Potency [6] | Potency [7] | Potency [8]

Clc1nc2ccccc2s1
inactive: Potency [1] | Potency [10] | Potency [3] | Potency [4] | Potency [5] | Potency [6] | Potency [7] | Potency [8]

CC(=O)c1ccccc1N
inactive: Potency [1] | Potency [10] | Potency [3] | Potency [4] | Potency [5] | Potency [6] | Potency [7] | Potency [8]

Cc1cc(C)c(C=O)c(C)c1
inactive: Potency [1] | Potency [10] | Potency [3] | Potency [4] | Potency [5] | Potency [6] | Potency [7] | Potency [8]

CCCCCCCCCCCCCc1ccccc1
inactive: Potency [1] | Potency [10] | Potency [3] | Potency [4] | Potency [5] | Potency [6] | Potency [7] | Potency [8]

CCOC(/C=C(\C)CCC=C(C)C)OCC
inactive: Potency [1] | Potency [10] | Potency [3] | Potency [4] | Potency [5] | Potency [6] | Potency [7]

C#CC(O)CCC (centres undefined)
inactive: Potency [1] | Potency [10] | Potency [3] | Potency [4] | Potency [5] | Potency [6] | Potency [7] | Potency [8]

CC[N+](CC)(CC)Cc1ccccc1
inactive: Potency [1] | Potency [10] | Potency [3] | Potency [4] | Potency [5] | Potency [6] | Potency [7] | Potency [8]

CCCCCCCCCCCCCOP(=O)(O)O
inactive: Potency [1] | Potency [10] | Potency [3] | Potency [4] | Potency [5] | Potency [6] | Potency [7] | Potency [8]

Cc1cncc(C)c1
inactive: Potency [1] | Potency [10] | Potency [3] | Potency [4] | Potency [5] | Potency [6] | Potency [7] | Potency [8]

Cc1cc(=O)[nH]c(=O)[nH]1
inactive: Potency [1] | Potency [10] | Potency [3] | Potency [4] | Potency [5] | Potency [6] | Potency [7] | Potency [8]

CC1=CCC(=O)O1
inactive: Potency [1] | Potency [10] | Potency [3] | Potency [4] | Potency [5] | Potency [6] | Potency [7] | Potency [8]

CN(C)CCN1CCOCC1
inactive: Potency [1] | Potency [10] | Potency [3] | Potency [4] | Potency [5] | Potency [6] | Potency [7] | Potency [8]

O=C1OC(=O)c2ccc3c4c(ccc1c24)C(=O)OC3=O
inactive: Potency [1] | Potency [10] | Potency [3] | Potency [4] | Potency [5] | Potency [6] | Potency [7] | Potency [8]

Cc1ccc(O)cn1
inactive: Potency [1] | Potency [10] | Potency [3] | Potency [4] | Potency [5] | Potency [6] | Potency [7]
